# Measured values reported in PubChem BioAssay AID652104 (National Center for Advancing Translational Sciences (NCATS), 2013).
# The campaign covered roughly 410,000 compounds. About 7,200 (1.8%) were called active. About 7% were inconclusive and are not listed. Calls come from the whole dose curve; as a rule, active = well fitted activation curve with a large enough effect; inconclusive = small, poorly fitted or top-dose-only effect, or another doubt; inactive = no such curve, though single readings can be large or run the other way. Shown is part of a subset that was picked to be rich in actives.
# Assay: qHTS of TDP-43 Inhibitors; note: nearly all actives have a fitted effect of over 50% in size; for growth rescue (activation): % of control where 0% means no effect
# Conditions: TDP-43 expressing yeast growth rescue, BacTiter-Glo, 24 h; series mostly up to 46.1 µM; growth rescue (activation): at the top concentration
# Procedure, shortened: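 Yeast cells expressing TDP-43 under galactose induction are exposed to compounds for 24 hr at 30 deg C. BacTiter-Glo luminescence measures growth, so protective compounds score as activators.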
# Potency is the fitted concentration of half-maximal effect.
Compound,growth rescue (activation),Potency
COc1cn(CC(=O)Nc2cccc(C)c2C)c(CN2CCCCC2)cc1=O,8.28% (inactive),
CCOc1ccc(C(=O)NC2CCN(CC(=O)NCc3cccs3)CC2)cc1,-6.15% (inactive),
CCC(C)C(=O)Nc1ccccc1N1CCN(c2ccc(F)cc2)CC1 (configuration not stated),,25.1 µM (active)
COCOCCn1cc(CN2CCS(=O)(=O)N(Cc3ccc(-c4ccc(OC)cc4)cc3)C(CC(C)C)C2=O)nn1 (configuration not stated),25.3% (inactive),
CC(C)CNC(=O)COC(=O)c1ccccc1OCC(=O)Nc1ccc(Br)cc1,22.3% (inactive),
O=C(CCc1nc(CN2CCN(S(=O)(=O)c3ccc(Br)cc3)CC2)no1)N1CCCCC1,-11% (inactive),
CCC(C(=O)Nc1cccc(-c2nc3cccnc3s2)c1C)c1ccccc1 (configuration not stated),-2.05% (inactive),
Cc1ccc(Cl)cc1NC(=O)/C(C#N)=C\c1cn(Cc2ccc(F)cc2)c2ccccc12,21.4% (inactive),
COc1ccc(CNc2nc(-c3ccccc3)nn2C(=O)c2ccccc2OC)cc1,-26.6% (inactive),
CCC(C)NC(=O)CN(C1CCCCC1)S(C)(=O)=O (configuration not stated),-30.4% (inactive),
Cc1c(NC(=O)CCC2CCCCC2)cc(C(=O)N2CCOCC2)cc1[N+](=O)[O-],-2.9% (inactive),
COc1cccc(C(=O)NC(=O)Nc2ccc(-c3cc(C(F)(F)F)nn3-c3ccccc3)cc2)c1,6.3% (inactive),
O=C(Cn1c(=O)n(Cc2ccccc2)c(=O)c2sc3ccccc3c21)Nc1ccccc1F,-12.3% (inactive),
Cc1cc(NC(=O)C2CCC(CNS(=O)(=O)c3ccc(Br)s3)CC2)ccc1Br (configuration not stated),11.5% (inactive),
Cc1ccc(NC(=O)CSc2nc3c(c(=O)[nH]2)CN(Cc2ccc4c(c2)OCO4)CC3)cc1C,-5.01% (inactive),
COc1ccc(OC)c(CNC(=O)c2c3c(nc4ccccc24)C(=O)N(C2CCCCC2)C3)c1,2.95% (inactive),
COc1ccc(OCC(=O)Nc2cc(C)c(Cl)cc2OC)c([N+](=O)[O-])c1,-6.38% (inactive),
COc1ccc(-c2ccc(CCC(=O)O)n2-c2ccc(O)cc2)cc1,-16.9% [at 9.22 µM] (inactive),
COCc1nc2ccccc2n1Cc1ccccc1Br,,20 µM (active)
Cc1ccc(C)c(N2CCN(C(=O)C3CCC(CNS(=O)(=O)c4cccs4)CC3)CC2)c1 (configuration not stated),1.45% (inactive),
O=S(=O)(NCc1ccc(Cl)cc1Cl)c1cccs1,,8.91 µM (active)
O=C(O)Cn1c(Cc2ccccc2)nc2ccccc21,3.72% (inactive),
O=C(NCc1ccc2c(c1)CCN2C(=O)c1ccccc1)Nc1cc(F)ccc1F,-15.6% (inactive),
COc1ccc2c(CNCCc3ccccc3C)c(C(=O)O)n(Cc3ccccc3C)c2c1,12.8% (inactive),
CC1CCN(c2oc(-c3ccccc3F)nc2C#N)CC1,,15.8 µM (active)

Compound,growth rescue (activation),Potency
COc1ccc(C(=O)NC2CCCc3c2cnn3-c2cccc(C)c2C)c(OC)n1 (configuration not stated),,15.8 µM (active)
O=[N+]([O-])c1cc(C(F)(F)F)ccc1NN=C1CCCC1,20.6% (inactive),
Cc1ccc(CN2CCCn3nc(C(=O)NCc4ccccc4Cl)cc3C2=O)cc1,19.2% (inactive),
CCOC(=O)c1ccc(-c2ccc(/C=C(\C#N)C(=O)Nc3ccc(C)cc3)o2)cc1,13.1% (inactive),
COC(=O)c1ccc2nc(C3CCCCC3)c(Cc3cccc(F)c3)n2c1,12.6% (inactive),
Cc1ccc2onc(CC(=O)N3CCN(c4ccc(Cl)cc4)CC3)c2c1,,20 µM (active)
Cc1ccc(NC(=O)Cn2c(=O)n(-c3ccccc3)c(=O)c3c4c(sc32)CCCC4)cc1,12.7% (inactive),
Cc1ccccc1CNC(=O)CCc1cn(Cc2ccccc2C)c2ccccc12,20.1% (inactive),
Cc1cccc(C(=O)N2c3nc(-c4ccco4)nn3C3(CCCCC3)[C@@H]3CCCC[C@@H]32)c1,14.2% (inactive),
Cc1nc(N)sc1-c1ccccc1,-12.8% (inactive),
CN(C(=O)c1ccccc1)c1nccnc1C#N,-6.6% (inactive),
CCC(=O)Nc1cccc(-c2nc3cc(C)ccc3o2)c1,,14.1 µM (active)
CCN(C(=O)CSc1nnc(C)n2c1cc1occc12)c1ccccc1,0% (inactive),
COc1ccc(-c2nc(SCC(=O)N3CCCCC3C)n[nH]2)cc1 (configuration not stated),8.34% (inactive),
Cc1cc(O)cc(O)c1C(=O)Cc1cnn(-c2ccccc2)c1,,8.91 µM (active)
Cc1cccc(NC(=O)N2CCN(C)c3ncccc32)c1C,19.7% (inactive),
Cc1ccc(/C=N/NC(=O)Cn2ccc(C(F)(F)F)n2)o1,-13.1% (inactive),
O=C1c2ccccc2S(=O)(=O)N1Cc1c(F)cccc1Cl,-8.24% (inactive),
CCOc1ccc(-n2nc3ccc(NC(=O)c4ccc(OC)c(Cl)c4)cc3n2)cc1,10.4% (inactive),
CC(NC(=O)c1cc(Sc2ccc(F)cc2F)nc2ccccc12)c1ccccc1 (configuration not stated),17.5% (inactive),
CC(C)CC1C(=O)N(Cc2cn(Cc3ccco3)nn2)CCS(=O)(=O)N1Cc1ccc(-c2ccc(Cl)c(Cl)c2)cc1 (configuration not stated),15.1% (inactive),
O=C(CSc1nccn1-c1cccc(F)c1)NC1CCCC1,12.2% (inactive),
COc1ccccc1N1CCN(C(=O)CSc2ncnc3c2cnn3-c2ccc(C)c(C)c2)CC1,4.55% (inactive),
Cc1ccc(NC(=O)CSc2nc3c([nH]c4ccccc43)c(=O)n2-c2ccccc2)c(C)c1,5.4% (inactive),
COc1ccc(CCn2cc3c(c2-c2ccc(Br)cc2)c(=O)n(C)c(=O)n3C)cc1OC,2.32% (inactive),

Compound,growth rescue (activation),Potency
COc1ccc(Cl)cc1C(=O)OCC(=O)NCc1cccs1,-0.926% (inactive),
CCS(=O)(=O)c1ncc(N(Cc2ccc(F)cc2)Cc2ccco2)c(C(=O)Nc2cc(C)ccc2C)n1,13% (inactive),
Cc1ccccc1C(=O)OC1OC(=O)C(Cl)=C1Nc1ccccc1 (configuration not stated),,22.4 µM (active)
CCCc1cc(=O)n2[nH]c(NCc3ccc(CC)cc3)nc2n1,7.91% (inactive),
Cc1cccc(-n2c(C)cc(/C=N/NC(N)=S)c2C)c1,,35.5 µM (active)
CCCSc1ncc(Cl)c(C(=O)Nc2sc3c(c2C(=O)NCCOC)CCCC3)n1,24.9% (inactive),
O=C(N/N=C\c1ccc(-c2ccc(Cl)c(Cl)c2)o1)C(=O)N1CCCC1,14.6% (inactive),
Cc1cc2oc(C(=O)N(Cc3ccc(Cl)cc3)Cc3ccco3)c(C)c2cc1Cl,17.3% (inactive),
O=C(O)/C=C/c1ccc2c(c1)OCCO2,,15.8 µM (active)
O=C(CSc1ccc(-c2ccccn2)nn1)Nc1ccccc1,,28.2 µM (active)
CCc1ccccc1NC(=O)N1CCN(C(=O)c2nsc3ccccc23)CC1,20.8% (inactive),
Cc1cc(NC(=O)CSCc2nc(-c3cccc(Cl)c3)oc2C)no1,-9.69% (inactive),
C=CCNc1nc(Nc2ccc(Cl)cc2)nc(OC)n1,,35.5 µM (active)
O=C(COc1ccc(Cl)cc1)Nc1ccc(-c2nc3cc(Cl)ccc3o2)c(O)c1,24.4% (inactive),
O=C(c1ccco1)N1CCN=C1SCc1cccc(Cl)c1,4.84% (inactive),
CC(C)(C)c1ccc(Oc2ccc(N)cc2)cc1,,35.5 µM (active)
O=S(=O)(c1ccc(Br)c2ccccc12)N1CCOCC1,,14.1 µM (active)
Cc1ccc(NC(=O)COc2coc(CN3CCc4ccccc4C3)cc2=O)cc1Cl,-7.54% (inactive),
CCN1CCN(C(=O)CN(C)S(=O)(=O)c2ccc3ccccc3c2)CC1,4.91% (inactive),
COc1ccc(-c2cc(-c3nc(-c4cc(OC)c(OC)c(OC)c4)no3)[nH]n2)c(OC)c1,11.5% (inactive),
CCOC(=O)c1cc(C)sc1NC(=O)C1CCC1,14.2% (inactive),
COc1ccccc1CNC(=O)NCc1noc2ccc(C)cc12,6.73% (inactive),
O=S(=O)(c1ccc2nc(N3CCN(c4cccc(Cl)c4)CC3)ccc2c1)N1CCCCC1,4.2% (inactive),
Nc1c(-c2cccc(Cl)c2)cnn1-c1cccc([N+](=O)[O-])c1,,10 µM (active)
CCOc1ccc(CCNC(=O)c2ccc3c(c2)sc2nc(-c4ccc(F)cc4)cn23)cc1OCC,19.4% (inactive),

Compound,growth rescue (activation),Potency
O=C(c1ccc(Cl)nc1)N1CCN(S(=O)(=O)c2ccc3c(c2)OCCO3)CC1,5.83% (inactive),
Cc1ccc(C)c(Cn2c(C)c(CNCc3ccc(F)cc3)c(C(=O)O)c2C)c1,0.0365% (inactive),
Cc1ccc(C2CCN(C(=O)c3cnn(-c4ccccc4Cl)c3C3CCN(C(=O)OC(C)(C)C)CC3)C2)cc1 (configuration not stated),14.4% (inactive),
Cc1ccc(-c2nnc(Nc3cccc(Br)c3)c3ccccc23)cc1S(=O)(=O)NCC1CCCO1 (configuration not stated),0% (inactive),
CN(c1ccccc1)S(=O)(=O)c1cc(C(=O)Nc2nc3ccccc3[nH]2)ccc1Cl,,15.8 µM (active)
COCCN(Cc1ccco1)C(=O)Cn1ncc2c([nH]c3ccccc32)c1=O,13% (inactive),
COc1cccc(CNC(=O)CSc2c3c(nc4cc(Cl)ccc24)CCCC3)c1,0% (inactive),
CCn1c(COc2ccccc2)nnc1SCC(=O)Nc1ccc2c(c1)OCCO2,-10.9% (inactive),
Cc1ccc(CSc2nc3ccsc3c(=O)n2CCC(C)C)cc1,10.6% (inactive),
COc1ccccc1CNCc1ccc(C(=O)O)s1,16.3% (inactive),
Cc1ccc2cccc(NC(=O)c3ccc(OC(C)C)cc3)c2n1,,11.2 µM (active)
O=C(NCc1cccnc1)C(=O)NCC(c1cccnc1)N1CCN(c2ccccc2)CC1 (configuration not stated),6.7% (inactive),
O=C(Cn1c(=O)n(Cc2cccs2)c(=O)c2cccnc21)Nc1ccc(F)cc1,-9.45% (inactive),
O=C(Cn1nc(Cc2cccnc2)c2ccccc2c1=O)N1CCN(c2ccccc2F)CC1,-3.56% (inactive),
CC(C)c1ccc(NS(=O)(=O)c2ccc3[nH]cc(C(=O)NC4CCCC4)c(=O)c3c2)cc1,0% (inactive),
CC(O)(c1cccc(F)c1)c1nc(-c2ccc3c(c2)OCO3)cs1 (configuration not stated),-55.4% (inactive),
O=C(Nc1cccc2cccnc12)c1cccc2c(Br)cccc12,25.1% (inactive),
CC(=O)c1cccc(NC(=O)c2nc(-c3ccccc3)n(-c3cccc(C)c3)n2)c1,,22.4 µM (active)
CCCCOc1ccc(CN2C(=O)C(=O)c3cc(Br)cc(C)c32)cc1OC,-8.61% (inactive),
Cc1nc2ccccc2c(-c2ccccc2)c1C(=O)c1ccccc1,,22.4 µM (active)
Brc1cccc(-c2nnn3c2nc(NC2CCCCC2)c2ccccc23)c1,9.58% (inactive),
CCOc1ccc(/C=C/C(=O)N(CC)CC(=O)NCc2cccs2)cc1OC,0% (inactive),
